Measured values published in PubChem BioAssay (NCI).
Compounds without any hit were thinned out: in the full panel of roughly 83,000, 20% have a hit.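 Single-dose data. Exposure time 48 hours. Values below 10 considered active.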 The source made the active and inactive calls.

What was measured:
Test in all cases: NCI-60 one-dose screen, 48 h (100 = growth as untreated, 0 = no growth, -100 = all killed)
Settings in all cases: 10 µM
HCT-15 colon = tested on: HCT-15 colon
HT29 colon = tested on: HT29 colon
SNB-75 CNS = tested on: SNB-75 CNS
SNB-19 CNS = tested on: SNB-19 CNS
U251 CNS = tested on: U251 CNS
PC-3 prostate = tested on: PC-3 prostate
SK-MEL-5 melanoma = tested on: SK-MEL-5 melanoma
UACC-62 melanoma = tested on: UACC-62 melanoma
LOX IMVI melanoma = tested on: LOX IMVI melanoma
SK-MEL-28 melanoma = tested on: SK-MEL-28 melanoma

Measured: growth

COc1cc(/C=C/c2cc(/C=C/c3ccc(O)c(OC)c3)[nH]c(=O)n2)ccc1O
active: HT29 colon -6.41%
inactive: HCT-15 colon 81.8% | SNB-75 CNS 44.3% | SNB-19 CNS 82.6% | U251 CNS 55.6% | PC-3 prostate 61% | SK-MEL-5 melanoma 70.7% | UACC-62 melanoma 63.3% | LOX IMVI melanoma 49% | SK-MEL-28 melanoma 50.9%

COc1cc(-c2nn(-c3cccc(NC(=O)NCCNC(=O)c4ccccc4)c3)cc2-c2ccncc2)ccc1Cl
inactive: SNB-75 CNS 33.4% | SNB-19 CNS 35.3% | U251 CNS 25.3% | UACC-62 melanoma 21.9%
active: HCT-15 colon 9.91% | HT29 colon 5.63% | PC-3 prostate 6.41% | SK-MEL-5 melanoma -72.7% | LOX IMVI melanoma 2.52% | SK-MEL-28 melanoma 7.24%

CCCC1(CN2c3ccccc3Sc3ccc(Cl)cc32)CCN(CC)C1 (stereo not given)
active: HCT-15 colon 3.6% | HT29 colon -68% | SNB-75 CNS 1.99% | SNB-19 CNS -36.3% | U251 CNS -92% | PC-3 prostate 5.75% | SK-MEL-5 melanoma -95.9% | UACC-62 melanoma -21.4% | LOX IMVI melanoma -100% | SK-MEL-28 melanoma -67.8%

C#CC(C)(O)[C@@H]1C[C@H](CC(=O)O)C1(C)C (stereo not given in full)
inactive: HCT-15 colon 104% | HT29 colon 109% | SNB-75 CNS 96% | SNB-19 CNS 98.6% | U251 CNS 109% | PC-3 prostate 105% | SK-MEL-5 melanoma 115% | UACC-62 melanoma 100% | LOX IMVI melanoma 98.1% | SK-MEL-28 melanoma 113%

O=S(=O)(Oc1ccc(-c2ccc3sccc3c2)cc1)c1ccccc1
inactive: HCT-15 colon 89.8% | HT29 colon 88.9% | SNB-75 CNS 120% | SNB-19 CNS 96.8% | U251 CNS 108% | PC-3 prostate 91% | SK-MEL-5 melanoma 94.4% | UACC-62 melanoma 74.9% | LOX IMVI melanoma 101% | SK-MEL-28 melanoma 97.9%

COc1ccc(/C=C2/SC(=S)NC2=O)c(OC)c1OC
inactive: HCT-15 colon 75.6% | HT29 colon 98.3% | SNB-75 CNS 77.8% | SNB-19 CNS 88.2% | U251 CNS 83.5% | PC-3 prostate 75.6% | SK-MEL-5 melanoma 73.8% | UACC-62 melanoma 68.6% | LOX IMVI melanoma 65.9% | SK-MEL-28 melanoma 86.9%

NS(=O)(=O)Oc1ccc2c(ccn2C(=O)C23CC4CC(CC(C4)C2)C3)c1
inactive: HCT-15 colon 110% | HT29 colon 102% | SNB-75 CNS 117% | SNB-19 CNS 98.5% | U251 CNS 99.2% | PC-3 prostate 103% | SK-MEL-5 melanoma 95% | UACC-62 melanoma 98.8% | LOX IMVI melanoma 98.8% | SK-MEL-28 melanoma 101%

Cn1cnc([N+](=O)[O-])c1/C=C1\Oc2ccc(Br)cc2C1=O
inactive: HCT-15 colon 70.4% | HT29 colon 83.8% | SNB-75 CNS 88.1% | SNB-19 CNS 90.1% | U251 CNS 101% | PC-3 prostate 81.5% | SK-MEL-5 melanoma 91.2% | UACC-62 melanoma 96.6% | LOX IMVI melanoma 72.8% | SK-MEL-28 melanoma 97.4%

CC(C)c1cc(N=O)cc(C(C)C)c1O
inactive: HCT-15 colon 98.4% | HT29 colon 109% | SNB-75 CNS 99.9% | SNB-19 CNS 95.2% | U251 CNS 98.5% | PC-3 prostate 97.5% | SK-MEL-5 melanoma 105% | UACC-62 melanoma 96.3% | LOX IMVI melanoma 96.1% | SK-MEL-28 melanoma 105%

CCn1c(SCCc2ccccc2)nnc1-c1nn(-c2ccc(Cl)cc2Cl)c(-c2ccc(Cl)cc2)c1C
inactive: HCT-15 colon 45.6% | HT29 colon 67.2% | SNB-75 CNS 90.7% | SNB-19 CNS 76.7% | U251 CNS 54.7% | PC-3 prostate 39.8% | SK-MEL-5 melanoma 74.3% | UACC-62 melanoma 68.6% | LOX IMVI melanoma 63.8% | SK-MEL-28 melanoma 79.2%

O=C1c2ccccc2C(=O)c2c1ccc1c(=O)n(-c3ccccc3C(F)(F)F)nnc21
inactive: HT29 colon 31.5% | SNB-75 CNS 34.6% | SNB-19 CNS 18.2% | U251 CNS 17.7% | PC-3 prostate 12.9% | SK-MEL-28 melanoma 63.5%
active: HCT-15 colon 3.36% | SK-MEL-5 melanoma -94.3% | UACC-62 melanoma -34.8% | LOX IMVI melanoma -5.7%

C=CCN(CC=C)C(=O)[C@H](CC)[C@@H]1CC[C@@H](C)[C@@H]([C@H](C)[C@@H](O)[C@@H](C)C(=O)[C@H](CC)C2O[C@]3(C=CC(=O)[C@]4(CC[C@@](C)([C@H]5CC[C@](O)(CC)[C@H](C)O5)O4)O3)[C@H](C)C[C@@H]2C)O1 (stereo not given in full)
active: SK-MEL-5 melanoma -12.3%
inactive: HCT-15 colon 11.5% | HT29 colon 16.7% | SNB-75 CNS 38.7% | SNB-19 CNS 23.8% | U251 CNS 30.5% | PC-3 prostate 14.7% | UACC-62 melanoma 10.7% | LOX IMVI melanoma 36.9% | SK-MEL-28 melanoma 19.8%

NC1=NC(c2ccc(Cl)cc2)C2=C(N1)/C(=C/c1ccc(Cl)cc1)CCC2 (stereo not given)
inactive: HCT-15 colon 58.3% | SNB-75 CNS 87.3% | SNB-19 CNS 85.7% | U251 CNS 13.9% | PC-3 prostate 79.5% | SK-MEL-5 melanoma 87.5% | UACC-62 melanoma 74.4% | SK-MEL-28 melanoma 99.2%
active: HT29 colon 7.71% | LOX IMVI melanoma -69.6%

COC1=CC(=O)OC(c2ccc(OC)cc2)C1 (stereo not given)
inactive: HCT-15 colon 121% | HT29 colon 110% | SNB-75 CNS 86.3% | SNB-19 CNS 104% | U251 CNS 117% | PC-3 prostate 105% | SK-MEL-5 melanoma 106% | UACC-62 melanoma 101% | LOX IMVI melanoma 94.9% | SK-MEL-28 melanoma 123%

CC(=O)Nc1ccc2c(c1)C(=O)c1cccc(C(=O)O)c1-2
inactive: HCT-15 colon 107% | HT29 colon 115% | SNB-75 CNS 91% | SNB-19 CNS 101% | U251 CNS 108% | PC-3 prostate 99.5% | SK-MEL-5 melanoma 95.5% | UACC-62 melanoma 109% | LOX IMVI melanoma 109% | SK-MEL-28 melanoma 97.9%

CN(C)CCOc1ccc(-c2nc3sccn3c2-c2ccnc(S(C)(=O)=O)n2)cc1
inactive: HCT-15 colon 101% | HT29 colon 103% | SNB-75 CNS 88.5% | SNB-19 CNS 99.1% | U251 CNS 95.1% | PC-3 prostate 87.2% | SK-MEL-5 melanoma 101% | UACC-62 melanoma 105% | LOX IMVI melanoma 97.5% | SK-MEL-28 melanoma 110%

Clc1nc2ccc(Br)cc2cc1-c1nc2ccccc2[nH]1
inactive: HCT-15 colon 92.3% | HT29 colon 106% | SNB-75 CNS 42.4% | SNB-19 CNS 91% | U251 CNS 81% | PC-3 prostate 39.6% | SK-MEL-5 melanoma 84.7% | UACC-62 melanoma 90.9% | LOX IMVI melanoma 69.5% | SK-MEL-28 melanoma 105%

CC(=O)OC1C=CC(OC(C)=O)O1 (stereo not given)
inactive: HCT-15 colon 95.4% | HT29 colon 91.5% | SNB-75 CNS 95.3% | SNB-19 CNS 104% | U251 CNS 88.6% | PC-3 prostate 92.7% | SK-MEL-5 melanoma 104% | UACC-62 melanoma 84.4% | LOX IMVI melanoma 80.4% | SK-MEL-28 melanoma 110%

COc1cccc(CNc2cccc3cn[nH]c23)c1O
inactive: HCT-15 colon 93.4% | HT29 colon 99.7% | SNB-75 CNS 82% | SNB-19 CNS 96.5% | U251 CNS 92.9% | PC-3 prostate 84.5% | SK-MEL-5 melanoma 82.2% | UACC-62 melanoma 85.6% | LOX IMVI melanoma 90.4% | SK-MEL-28 melanoma 100%

C[C@@H](O)[C@H]1C(=O)N2C(C(=O)O)=C(SCCN=CN)C[C@H]12
active: HCT-15 colon 8.86% | HT29 colon -3.23% | SNB-75 CNS 0.941% | SNB-19 CNS 8.6% | U251 CNS 2.44% | PC-3 prostate 1.74% | SK-MEL-5 melanoma -87.2% | UACC-62 melanoma -38.8% | LOX IMVI melanoma -42.6% | SK-MEL-28 melanoma -41.3%

COc1ccc(C(=O)COc2cccc(/C=C3\Cc4ccccc4C3=O)c2)cc1
inactive: HCT-15 colon 85.6% | HT29 colon 82.1% | SNB-75 CNS 46.8% | SNB-19 CNS 90.8% | U251 CNS 82.6% | PC-3 prostate 82% | SK-MEL-5 melanoma 67.3% | UACC-62 melanoma 61.3% | LOX IMVI melanoma 90.3% | SK-MEL-28 melanoma 103%

OCC1OC2C(NC(=S)N2c2ccccc2)C(O)C1O (stereo not given)
inactive: HCT-15 colon 99.2% | HT29 colon 101% | SNB-75 CNS 99.6% | SNB-19 CNS 91.9% | U251 CNS 97.5% | PC-3 prostate 96% | SK-MEL-5 melanoma 98.5% | UACC-62 melanoma 98.7% | LOX IMVI melanoma 100% | SK-MEL-28 melanoma 105%

CN(C)CCCOc1ccc(OCCCN(C)C)c2c1C(=O)c1ccccc1C2=O
inactive: HCT-15 colon 91.5% | PC-3 prostate 11% | SK-MEL-5 melanoma 10.5%
active: HT29 colon -20.6% | SNB-75 CNS -20.6% | SNB-19 CNS 7.81% | U251 CNS 5.27% | UACC-62 melanoma -46.4% | LOX IMVI melanoma -13.2% | SK-MEL-28 melanoma -4.67%

O=C(N/N=C/c1cc([N+](=O)[O-])ccc1O)c1cccc2ccccc12
inactive: HCT-15 colon 22.5% | HT29 colon 65.9% | SNB-75 CNS 55% | SNB-19 CNS 53% | U251 CNS 29.8% | PC-3 prostate 41.4% | SK-MEL-5 melanoma 39.1% | SK-MEL-28 melanoma 50%
active: UACC-62 melanoma 9.83% | LOX IMVI melanoma 9.69%

CC(=O)C1CCC2C3CC=C4CC(SC(=N)N)CCC4(C)C3CCC12C (stereo not given)
inactive: HCT-15 colon 16.3% | HT29 colon 11% | SNB-75 CNS 55.4% | SNB-19 CNS 64.2% | U251 CNS 30.5% | PC-3 prostate 33% | SK-MEL-5 melanoma 15.6% | UACC-62 melanoma 64.4% | SK-MEL-28 melanoma 61.5%
active: LOX IMVI melanoma -56%

COc1ccc(Cl)cc1Nc1nc(C(F)(F)F)ccc1C(=O)N/N=C/c1ccc(Cl)cc1
inactive: HCT-15 colon 25.4% | HT29 colon 25.2% | SNB-75 CNS 33.8% | SNB-19 CNS 60.2% | U251 CNS 29.9% | PC-3 prostate 34.6% | SK-MEL-5 melanoma 24.3% | UACC-62 melanoma 24.1% | LOX IMVI melanoma 26.7% | SK-MEL-28 melanoma 51.2%

Cc1ccccc1N1C(=O)c2cc(S(N)(=O)=O)c(Cl)cc2NC1C (stereo not given)
inactive: HCT-15 colon 108% | HT29 colon 101% | SNB-75 CNS 87.1% | SNB-19 CNS 116% | U251 CNS 105% | PC-3 prostate 93.6% | SK-MEL-5 melanoma 104% | UACC-62 melanoma 114% | LOX IMVI melanoma 99.7% | SK-MEL-28 melanoma 116%
